# Assay results taken from PubChem BioAssay (NCI).
# The panel holds about 83,000 compounds, 20% with a hit somewhere; the sample as a whole holds those more often.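 Growth was measured after 48 h exposure to one concentration of compound in 96-well plates. Values under 10 count as active.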 Activity calls are given as the source filed them.
# Legend:
# Assay in all cases: NCI-60 one-dose screen, 48 h (100 = growth as untreated, 0 = no growth, -100 = all killed)
# Conditions in all cases: 10 µM unless noted
# T-47D breast = tested on: T-47D breast
# BT-549 breast = tested on: BT-549 breast
# MDA-MB-435 melanoma = tested on: MDA-MB-435 melanoma
# SW-620 colon = tested on: SW-620 colon
# MCF7 breast = tested on: MCF7 breast
# HCT-116 colon = tested on: HCT-116 colon
# HCC-2998 colon = tested on: HCC-2998 colon
# KM12 colon = tested on: KM12 colon
Structure (SMILES),growth (T-47D breast),growth (BT-549 breast),growth (MDA-MB-435 melanoma),growth (SW-620 colon),growth (MCF7 breast),growth (HCT-116 colon),growth (HCC-2998 colon),growth (KM12 colon)
Cn1cc(C2=C(c3cccc4ccccc34)C(=O)NC2=O)c2cc(Br)ccc21,81.3% (inactive),109% (inactive),95.7% (inactive),96.1% (inactive),84.3% (inactive),71.3% (inactive),126% (inactive),89.7% (inactive)
Cn1cc(-c2csc(-c3cn(CCOC(N)=O)c4ccccc34)n2)c2cccnc21,45.8% (inactive),79.5% (inactive),8.15% (active),67.9% (inactive),58.2% (inactive),86.5% (inactive),90.4% (inactive),67% (inactive)
Cc1ccc(C(=O)c2ccc(CC(=O)N=Nc3c(O)[nH]c4ccc(OC(F)(F)F)cc34)n2C)cc1,74.5% (inactive),95.3% (inactive),97.9% (inactive),95.7% (inactive),91.5% (inactive),97% (inactive),119% (inactive),94% (inactive)
O=C1c2cc3c(cc2-c2c1c1ccc(Cl)cc1c(=O)n2CCCn1ccnc1)OCO3,-0.548% (active),-20.3% (active),-58.8% (active),1.05% (active),-9.33% (active),-23% (active),15% (inactive),1.36% (active)
CCCCCCCC/C=C\CCCCCCCCOc1ccccc1CC(=O)NCC[N+]1(C)CCOCC1,84.4% (inactive),82.3% (inactive),95.8% (inactive),81.7% (inactive),82.2% (inactive),71.8% (inactive),45.4% (inactive),47.3% (inactive)
Cc1c(CC(=O)OCCO)cc(-c2ccc(Cl)cc2)n1-c1ccccc1,72.3% (inactive),109% (inactive),98.7% (inactive),104% (inactive),93% (inactive),102% (inactive),118% (inactive),99.1% (inactive)
C[N+]1=C(/C=C\C=C\c2ccccc2)C(C)(C)c2ccccc21,-1.09% (active),22.5% (inactive),9.04% (active),19.8% (inactive),7.58% (active),14.3% (inactive),47.9% (inactive),22.2% (inactive)
CC(=O)OC[C@]12CCC(C)(C)C=C1[C@H]1CC[C@@H]3[C@@]4(C)CCCNC(C)(C)[C@@H]4CC[C@@]3(C)[C@]1(C)CC2,51.8% (inactive),63.8% (inactive),29.7% (inactive),49.9% (inactive),46.6% (inactive),34.1% (inactive),49% (inactive),25.5% (inactive)
COc1cc(/C=N/NC(=O)CCN2c3ccccc3Sc3ccccc32)cc(OC)c1OC,41.5% (inactive),88.6% (inactive),87.4% (inactive),90.8% (inactive),97.3% (inactive),80.1% (inactive),113% (inactive),81.4% (inactive)
Cc1nc2sc(C(=O)Nc3cccc4ncccc34)c(N)c2cc1C(C)O (stereo not given),76.2% (inactive),79% (inactive),-8.44% (active),59.2% (inactive),38.4% (inactive),70.1% (inactive),76.5% (inactive),59.2% (inactive)
